This is an account of results in PubChem BioAssay (EPA / NIEHS).

Read-out in assay [1]: Vascular endothelial growth factor receptor 2 (Homo sapiens) (UniProt P35968)
As to the kind of experiment: BSK_4H_VEGFRII: BioMAP Diversity Plus: 4H Assay for Vascular endothelial growth factor receptor 2 (VEGFR2) Biomarker Activity (AID 2283031). Conditions: primary human endothelial cells (HUVEC); actives raise or lower the signal. In outline: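 In this multiplexed HUVEC system, biomarker ELISA was performed after 24 h chemical exposure. Parallel SRB staining (TCA fixation, 560 nm) tracked cytotoxicity; DMSO served as baseline.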

Read-out in assay [2]: Human Leukocyte Antigen - DR isotype (HLADR), HLA-DRA (gene 3122)
The experiment in a line: BSK_BE3C_HLADR: BioMAP Diversity Plus: BE3C Assay for Human Leukocyte Antigen - DR isotype (HLADR) Biomarker Activity (AID 2283032). Conditions: primary human bronchial epithelial cells; actives raise or lower the signal. A digest of the protocol:
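Chemicals are dosed onto BE3C bronchial epithelial cultures of human origin and left 24 h. HLA-DR is then measured by ELISA, and the endpoint is fitted in both directions using DMSO as the activity baseline.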

Read-out in assay [3]: Vascular cell adhesion molecule 1 (VCAM1), VCAM1 (gene 7412)
The experiment in a line: BSK_4H_VCAM1: BioMAP Diversity Plus: 4H Assay for Vascular cell adhesion molecule 1 (VCAM1) Biomarker Activity (AID 2283033).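 As to outcome: cell-surface VCAM-1 protein measured by ELISA.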 Conditions: primary human endothelial cells (HUVEC); actives raise or lower the signal. A digest of the protocol:
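Chemicals are added to primary human umbilical vein endothelial cells. After 24 h, VCAM-1 levels are measured by ELISA. Values come from bidirectional fitting referenced to DMSO.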

Read-out in assay [4]: Interferon-gamma inducible Protein 10 (IP10), CXCL10 (gene 3627)
As to the kind of experiment: BSK_BE3C_IP10: BioMAP Diversity Plus: BE3C Assay for Interferon-gamma inducible Protein 10 (IP10) Biomarker Activity (AID 2283034). As to conditions: primary human bronchial epithelial cells; actives raise or lower the signal. In outline: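 IP-10 quantified by ELISA serves as the endpoint. Cells: primary human bronchial epithelium, read 24 h after compound addition. Activity is derived by bidirectional fitting with DMSO as negative control.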

Read-out in assay [5]: Monokine induced gamma interferon (MIG), CXCL9 (gene 4283)
As to the kind of experiment: BSK_BE3C_MIG: BioMAP Diversity Plus: BE3C Assay for Monokine induced gamma interferon (MIG) Biomarker Activity (AID 2283035).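 As to outcome: MIG protein measured by ELISA in BE3C cultures after 24 h of dosing.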 Conditions: primary human bronchial epithelial cells; actives raise or lower the signal. In outline:
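ELISA quantified MIG after 24 h exposure of primary bronchial epithelial cultures, analysed in both directions relative to DMSO. Cytotoxicity tracked in parallel cultures by sulforhodamine B staining.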

Read-out in assay [6]: Transforming growth factor beta 1 (TGFb1), TGFB1 (gene 7040)
As to the kind of experiment: BSK_BE3C_TGFb1: BioMAP Diversity Plus: BE3C Assay for Transforming growth factor beta 1 (TGFb1) Biomarker Activity (AID 2283036;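 as to outcome: TGF-b1 protein level measured by ELISA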). Conditions: primary human bronchial epithelial cells; actives raise or lower the signal. A digest of the protocol:
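Bronchial epithelial primary cells are treated with test chemical, then TGF-b1 is quantified by ELISA after 24 hours. Values derive from bidirectional fitting against DMSO, with cytotoxicity checked by SRB staining in parallel cultures.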

Read-out in assay [7]: Plasminogen activator inhibitor-1 (PAI1), SERPINE1 (gene 5054)
As to the kind of experiment: BSK_BE3C_PAI1: BioMAP Diversity Plus: BE3C Assay for Plasminogen activator inhibitor-1 (PAI1) Biomarker Activity (AID 2283037). Conditions: primary human bronchial epithelial cells; actives raise or lower the signal. A digest of the protocol:
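Values derive from bidirectional fitting against DMSO baseline of PAI-1 levels, measured by ELISA in human bronchial epithelial cells 24 h after compound addition.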

Read-out in assay [8]: urokinase plasminogen activator (uPA), PLAU (gene 5328)
The experiment in a line: BSK_BE3C_uPA: BioMAP Diversity Plus: BE3C Assay for urokinase plasminogen activator (uPA) Biomarker Activity (AID 2283038).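 As to outcome: uPA protein level quantified by ELISA in cell cultures; uPA read one day after compound addition.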 Conditions: primary human bronchial epithelial cells; actives raise or lower the signal. In outline:
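Using confluent primary human lung bronchial epithelial cultures, we dosed chemicals, waited 24 h, then ran a uPA ELISA, fitting bidirectionally against DMSO.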

Read-out in assay [9]: Urokinase-type plasminogen activator receptor (uPAR), PLAUR (gene 5329)
The experiment in a line: BSK_BE3C_uPAR: BioMAP Diversity Plus: BE3C Assay for Urokinase-type plasminogen activator receptor (uPAR) Biomarker Activity (AID 2283039).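 As to outcome: uPAR protein level measured by ELISA on the cells; cells exposed to compound for one day before measurement.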 As to conditions: primary human bronchial epithelial cells; actives raise or lower the signal. A digest of the protocol:
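Steps: dose human primary bronchial epithelial cells, incubate 24 h, measure uPAR by ELISA, then fit gain- or loss-of-signal response bidirectionally relative to DMSO.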

Read-out in assay [10]: Interleukin-6 (IL6), IL6 (gene 3569)
As to the kind of experiment: BSK_CASM3C_IL6: BioMAP Diversity Plus: CASM3C Assay for Interleukin-6 (IL6) Biomarker Activity for (AID 2283040). As to conditions: primary human coronary artery smooth muscle cells; actives raise or lower the signal.

Read-out in assay [11]: Tissue plasminogen activator (tPA), PLAT (gene 5327)
As to the kind of experiment: BSK_BE3C_tPA: BioMAP Diversity Plus: BE3C Assay for Tissue plasminogen activator (tPA) Biomarker Activity (AID 2283041).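 As to outcome: tPA level quantified by ELISA one day after compound addition.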 As to conditions: primary human bronchial epithelial cells; actives raise or lower the signal. In outline:
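Gain- or loss-of-signal in tPA, measured by ELISA, derived by bidirectional fitting against DMSO. Cells: human primary bronchial epithelial; read at 24 h after chemical dosing.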

Read-out in assay [12]: Interleukin-8 (IL8), CXCL8 (gene 3576)
As to the kind of experiment: BSK_CASM3C_IL8: BioMAP Diversity Plus: CASM3C Assay for Interleukin-8 (IL8) Biomarker Activity (AID 2283042).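 Also: IL-8 protein level quantified by ELISA.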 Conditions: primary human coronary artery smooth muscle cells; actives raise or lower the signal.

Read-out in assay [13]: Human Leukocyte Antigen - DR isotype (HLADR), HLA-DRA (gene 3122)
As to the kind of experiment: BSK_CASM3C_HLADR: BioMAP Diversity Plus: CASM3C Assay for Human Leukocyte Antigen - DR isotype (HLADR) Biomarker Activity (AID 2283043).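 Also: cell-surface HLA-DR protein level quantified by ELISA.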 As to conditions: primary human coronary artery smooth muscle cells; actives raise or lower the signal.

Read-out in assay [14]: Macrophage colony-stimulating factor (MCSF), CSF1 (gene 1435)
As to the kind of experiment: BSK_CASM3C_MCSF: BioMAP Diversity Plus: CASM3C Assay for Macrophage colony-stimulating factor (MCSF) Biomarker Activity (AID 2283044).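 Also: M-CSF protein amount quantified by ELISA after 24 h exposure.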 As to conditions: primary human coronary artery smooth muscle cells; actives raise or lower the signal.

Read-out in assay [15]: Low-density lipoprotein receptor (LDLR), LDLR (gene 3949)
The experiment in a line: BSK_CASM3C_LDLR: BioMAP Diversity Plus: CASM3C Assay for Low-density lipoprotein receptor (LDLR) Biomarker Activity (AID 2283045).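 Also: LDLR protein level on the cell surface quantified by ELISA.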 As to conditions: primary human coronary artery smooth muscle cells; actives raise or lower the signal.

Read-out in assay [16]: Monocyte Chemoattractant Protein-1 (MCP1), CCL2 (gene 6347)
As to the kind of experiment: BSK_CASM3C_MCP1: BioMAP Diversity Plus: CASM3C Assay for Monocyte Chemoattractant Protein-1 (MCP1) Biomarker Activity (AID 2283046).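 Also: MCP-1 level quantified by ELISA 24 h after dosing.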 Conditions: primary human coronary artery smooth muscle cells; actives raise or lower the signal.

The nature of assay [17]: BSK_CASM3C_Proliferation: Cell Proliferation Assessment in the BioMAP Diversity Plus: CASM3C Assay (AID 2283047).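 Also: sulforhodamine B total protein stain as relative cell number at 560 nm; sub-confluent cells exposed 48 h before staining; fitted both ways against DMSO so gain or loss of cell number.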 As to conditions: primary human coronary artery smooth muscle cells.
Read-out in assay [18]: Monokine induced gamma interferon (MIG), CXCL9 (gene 4283)
The experiment in a line: BSK_CASM3C_MIG: BioMAP Diversity Plus: CASM3C Assay for Monokine induced gamma interferon (MIG) Biomarker Activity (AID 2283048).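 Also: MIG protein level measured by ELISA.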 As to conditions: primary human coronary artery smooth muscle cells; actives raise or lower the signal.

Read-out in assay [19]: serum amyloid A (SAA), SAA1 (gene 6288)
As to the kind of experiment: BSK_CASM3C_SAA: BioMAP Diversity Plus: CASM3C Assay for serum amyloid A (SAA) Biomarker Activity (AID 2283049).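 Also: SAA protein level quantified by ELISA.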 As to conditions: primary human coronary artery smooth muscle cells; actives raise or lower the signal.

Assay [20] can be described thus: BSK_CASM3C_SRB: Viability Assessment in the BioMAP Diversity Plus: CASM3C Assay (AID 2283050).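 Also: total protein by SRB staining as cytotoxicity measure in parallel cultures.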 Conditions: primary human coronary artery smooth muscle cells.

Several values for one entry are separate records, joined by “and”; a condition that tells them apart may be missing. Equal values may be shown once. A structure can be active in one record and inactive in another. Activity calls are given as the source filed them. The calls were made as follows: active = hit-call score of the fitted dose curve at least 0.9, where 1 is the maximum; inactive = score below 0.9.

On to `CC1=C2C[C@H]3[C@@H](CC=C4C[C@@H](O)CC[C@@]43C)[C@@H]2CC[C@]12O[C@@H]1C[C@H](C)CN[C@H]1[C@H]2C`, for which the result in [1], in assay [2], in assay [3], in assay [4], in assay [5] and in assay [6] was inactive. Also, the outcome in [7], in assay [8], in assay [9], in assay [10], in [11] and in assay [12] was inactive. The result in assay [13], in assay [14], in assay [16], in assay [17], in [18] and in assay [19] was inactive. Also, the outcome in [20] was inactive. Also, the AC50 in assay [15] is 2.8 µM (active).
Turning to `Nc1ccc(-c2ccc(N)cc2)cc1`, the result in [1], in assay [2], in [3], in [4], in assay [5] and in assay [6] was inactive. Moreover, the result in assay [7], in [8], in assay [9], in assay [10], in assay [12] and in [13] was inactive. Besides, the result in assay [14], in assay [15], in assay [16], in assay [17], in assay [18] and in assay [19] was inactive. Further, in assay [20], the result was inactive. In addition, the AC50 in assay [11] was 6.73 µM (active).
In the case of `O=S(=O)(O)C(F)(F)C(F)(F)C(F)(F)C(F)(F)C(F)(F)C(F)(F)F`, the result in [1], in assay [2], in [3], in assay [4], in assay [5] and in [6] was inactive. In addition, the outcome in assay [7], in [8], in assay [9], in assay [10], in [11] and in assay [12] was inactive. Moreover, the result in [13], in assay [14], in [15], in assay [16], in assay [17] and in assay [18] was inactive. The outcome in assay [19] and in assay [20] was inactive.
`CCCCCCOC(=O)c1ccccc1C(=O)OCCCCCC`: the outcome in assay [1], in assay [2], in assay [3], in assay [4], in [5] and in [6] was inactive. Moreover, the outcome in assay [7], in [8], in assay [9], in [10], in assay [11] and in assay [12] was inactive. For the same compound, the outcome in [13], in assay [14], in assay [15], in assay [16], in assay [17] and in assay [18] was inactive. Besides, the result in assay [19] and in [20] was inactive.
On to `CC(C)C(=O)OCC(C)(C)C(OC(=O)C(C)C)C(C)C` (stereo unspecified), for which the outcome in [1], in [2], in assay [3], in assay [4], in assay [5] and in assay [6] was inactive. Further, the outcome in assay [7], in assay [8], in assay [9], in [10], in [11] and in [12] was inactive. The outcome in [13], in [14], in assay [15], in [16], in assay [17] and in assay [18] was inactive. In addition, the outcome in assay [19] and in assay [20] was inactive.
In the case of `O=C(O)C(F)(F)C(F)(F)C(F)(F)C(F)(F)C(F)(F)C(F)(F)C(F)(F)C(F)(F)F`, the result in assay [1], in [3], in assay [10], in assay [12], in assay [13] and in [14] was inactive. The result in [15], in [16], in assay [17], in assay [18], in assay [19] and in [20] was inactive. In addition, the half-maximal activity concentration (AC50) is 29.7 µM (active) and 44.1 µM (active) and 45.2 µM (active) in [2]; 41.7 µM (active) in assay [3]; 27.7 µM (active) and 45.9 µM (active) and 43.7 µM (active) in assay [4]; 32.7 µM (active) and 50.1 µM (active) and 52.7 µM (active) in assay [5]; 26.2 µM (active) in assay [6]; 32.3 µM (active) and 23.3 µM (active) and 40.2 µM (active) in assay [7]. Besides, the AC50 in [8] is 37.2 µM (active) and 49.1 µM (active) and 30 µM (active); in assay [9], 35.1 µM (active) and 47.8 µM (active) and 48.6 µM (active); in assay [11], 20 µM (active) and 23.6 µM (active) and 21.6 µM (active).
